# In all, about 220,000 compounds went through this assay and about 770 (0.35%) were called active. Rule as the data show it: active = activation above about 11%; inactive = the rest. Shown is part of a subset that was picked to be rich in actives. Where a SMILES comes first, the peptide text is derived from it. [ ]: non-standard residue; d: D form. ξ: configuration not given here. ξM = CSCCC(N)C(=O)O
# Biological target: Sphingosine 1-phosphate receptor 4 (Homo sapiens) (UniProt O95977)
# Test: S1P4 receptor agonists, primary screen, cell-based (AID 1509);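 also: 0% = DMSO vehicle and 100% = reference agonist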
# Conditions: S1P4-expressing cell line, agonist reporter assay; at 4.98 µM; hits give high values
# Chain of Sphingosine 1-phosphate receptor 4 (Homo sapiens) (O95977 whole entry, looked up): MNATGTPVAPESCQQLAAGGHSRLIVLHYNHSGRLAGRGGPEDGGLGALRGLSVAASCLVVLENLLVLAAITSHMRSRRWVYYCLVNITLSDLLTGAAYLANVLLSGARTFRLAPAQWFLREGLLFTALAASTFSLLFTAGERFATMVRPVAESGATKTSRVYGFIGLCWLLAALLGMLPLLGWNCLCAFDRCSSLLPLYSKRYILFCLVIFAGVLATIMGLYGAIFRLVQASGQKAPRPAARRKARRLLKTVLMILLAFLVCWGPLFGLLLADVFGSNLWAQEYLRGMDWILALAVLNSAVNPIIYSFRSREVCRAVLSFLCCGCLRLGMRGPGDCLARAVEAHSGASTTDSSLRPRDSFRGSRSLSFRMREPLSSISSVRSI
row,Compound,activation
1,COC(=O)CNC(=O)C(CCSC)NC(C)=O (configuration not stated) (Ac-[ξM]-Gly-OMe),29.1% (active)
2,CCn1c(CNC(=O)c2ccc(OC)c(OC)c2)nnc1SCC(=O)Nc1ccccc1,21.5% (active)
3,CC(=O)Nc1ccc(Nc2c([N+](=O)[O-])cc(S(C)(=O)=O)cc2[N+](=O)[O-])cc1,-0.76% (inactive)
4,COc1ccc(NC(=O)CSc2ncnc3[nH]ncc23)cc1,-1.23% (inactive)
5,CCCc1nc(SCC(=O)Nc2ccccc2OC)c2c(=O)n(C)c(=O)n(C)c2n1,-0.79% (inactive)
6,CC1CCCC(NC(=O)COC(=O)[C@@H]2CC(O)CN2S(=O)(=O)c2ccc3c(c2)OCCO3)C1C (some centres not stated),194% (active)
7,O=C(CCn1c(SCC(=O)c2ccccc2)nc2ccccc2c1=O)NCc1ccc(F)cc1,0.31% (inactive)
8,CCn1c(CNC(=O)c2ccco2)nnc1SCC(=O)Nc1cccc(F)c1,1.91% (inactive)
9,O=c1c2ccccc2nnn1CSc1nnnn1-c1ccccc1,0.58% (inactive)
10,COCCN(CCOC)S(=O)(=O)c1ccc(/C(O)=C(\C#N)c2nc3ccccc3[nH]2)cc1,0.35% (inactive)
11,CC(C)(C)n1cnnc1Sc1ccc([N+](=O)[O-])cn1,-0.36% (inactive)
12,Cc1csc(/N=C/N(C)C)c1C#N,0.51% (inactive)
13,COc1ccccc1CNC(=O)CCn1c(=O)sc2ccccc21,-0.92% (inactive)
14,O=C(O)/C=C/c1ccc(S(=O)(=O)N2CCCCCC2)cc1,1.37% (inactive)
15,CSc1sc(C(=O)NNC(=O)c2ccc(Cl)cc2)c2c1C=CCC2,13.5% (active)
16,CC(C)(C)OC(=O)N1CCC(NC(=O)c2[nH]cnc2C(=O)N[C@@H](Cc2ccccc2)C(=O)OCc2ccccc2)CC1,0.67% (inactive)
17,CCN(CC)C(=O)Cn1cc(S(=O)(=O)CC(=O)NCc2ccc3c(c2)OCO3)c2ccccc21,-1.22% (inactive)
18,COC(=O)[C@@H]1CC[C@H](C)[C@@H](c2ccc(C)cc2)N1C(=O)c1ccc(/C=N/O[C@H](C)c2cn([C@@H]3COC[C@H]3O)nn2)cc1,44.7% (active)
19,CCOc1ccc(-c2nnc(-c3ccco3)o2)cc1,13.2% (active)
20,O=C(COC(=O)C1CCN(S(=O)(=O)c2ccc3c(c2)OCCO3)CC1)Nc1ccccc1OC(F)F,2.37% (inactive)
21,CNS(=O)(=O)c1ccc(NC(=O)C2CC(=O)N(c3ccc(Cl)cc3)C2)cc1 (configuration not stated),-4.58% (inactive)
22,COC(=O)[C@H](CCSC)NC(=O)Nc1ccc(OC)cc1,0.47% (inactive)
23,CCc1ccc(NC(=O)N[C@H](C(=O)O)C(C)CC)cc1 (some centres not stated),-0.3% (inactive)

row,Compound,activation
1,CC(=O)Nc1ccc(SCC(=O)Nc2ccccc2Oc2ccccc2)cc1,13.2% (active)
2,CS(=O)(=O)c1sc(C(=O)NC(=S)Nc2ccc(OC(F)(F)F)cc2)c2c1C=CCC2,-1.4% (inactive)
3,Cn1c(=O)c2c(nc(N3CCOCC3)n2CCNC2=NCCC2)n(C)c1=O,-3.47% (inactive)
4,O=S(=O)(Nc1ccc(Cl)cn1)c1cnc(Cl)c(Br)c1,0.57% (inactive)
5,C=CCn1c(SCn2nnc3ccccc3c2=O)nnc1-c1ccc(Cl)cc1,19% (active)
6,Cc1ccc(S(=O)(=O)NC(=O)Nc2nc(-c3ccc(F)c(F)c3)cs2)cc1,1.19% (inactive)
7,C=CCNC(=O)c1ccccc1NC(=O)c1ccc(Cl)c(S(=O)(=O)Nc2cccc(C)c2C)c1,2.53% (inactive)
8,Cc1c(NC(=O)Nc2ccccc2)cccc1[N+](=O)[O-],1.03% (inactive)
9,Cc1cc(C)cc(NC(=O)CSc2ccccc2)c1,-1.04% (inactive)
10,CSCc1ccc(C(=O)Nc2cc(C)cc(C)c2)cc1,0.79% (inactive)
11,Cc1ccc(Cn2ccc(NC(=O)c3cc(C(C)C)on3)n2)cc1,-0.1% (inactive)
12,CC(=O)c1cc(C#N)c(N2CC(C)OC(C)C2)nc1C (configuration not stated),2.12% (inactive)
13,CC1CN(C(=O)c2ccccc2NS(=O)(=O)c2cccc([N+](=O)[O-])c2)CC(C)O1 (configuration not stated),1.5% (inactive)
14,O=C1CCCc2nn(-c3ccccc3)nc21,-2.78% (inactive)
15,O=C(/C(=C/c1cccc(Cl)c1)c1nc2ccccc2[nH]1)c1ccccc1,-0.48% (inactive)
16,COc1ccc(N(CC(=O)NC2CCCC2)C(=O)CS(=O)CC(=O)Nc2ccc3c(c2)OCO3)cc1 (configuration not stated),1.8% (inactive)
17,O=C(Nc1ccc(NC(=O)c2ccco2)c(Cl)c1)c1cccc([N+](=O)[O-])c1,1.27% (inactive)
18,CC(=O)N1CCC(N(C(=O)Nc2ccc(Cl)cc2)C(C)C)CC1,-0.35% (inactive)
19,O=[N+]([O-])c1ccc(F)cc1Oc1nc(-c2cccnc2)nc2ccccc12,0.24% (inactive)
20,Cc1cc(C)cc(Oc2nc3c(C)cccn3c(=O)c2/C=C(\C#N)C(=O)NC2CCS(=O)(=O)C2)c1 (configuration not stated),2.53% (inactive)
21,O=C(COC(=O)c1cc([N+](=O)[O-])ccc1NCc1ccccc1)NC1CCCCC1,15.3% (active)
22,N#Cc1ccccc1Sc1ccccc1C(=O)OCC(=O)NC1CCCCC1,2.4% (inactive)
23,CC(=O)c1ccc(N2CCN(C(=O)c3ccc4nc[nH]c4c3)CC2)cc1,0.76% (inactive)

row,Compound,activation
1,CCn1nnnc1SCC(=O)c1ccc(C)cc1C,-0.47% (inactive)
2,Fc1ccc(Nc2nnns2)cc1,1.1% (inactive)
3,CCOC(=O)COc1nc(C)cc(C(F)(F)F)c1C#N,-0.16% (inactive)
4,CC(=O)Nc1ccc(NC(=O)CSc2ncnc3c2cnn3Cc2ccccc2)cc1,-0.48% (inactive)
5,CCc1ccc(-n2c(=S)sc3c(=O)n(-c4ccccc4OC)c(=S)[nH]c32)cc1,1.93% (inactive)
6,COc1ccc(-c2ccc(CCC(=O)O)n2NC(=O)c2ccc(C(C)(C)C)cc2)cc1,-0.13% (inactive)
7,CCC(=O)/C(=C(/O)c1ccccc1)c1nc2ccccc2[nH]1,12.3% (active)
8,O=C(CCCn1c(SCC(=O)c2ccc(F)cc2)nc2ccccc2c1=O)NCc1ccco1,30.4% (active)
9,CC1(C)CC(=O)c2c(n(S(=O)(=O)c3ccccc3)c3ccc(NS(=O)(=O)c4ccccc4)cc23)C1,-0.65% (inactive)
10,CCOc1cc(N2CCOCC2)c(OCC)cc1NC(=O)C1=NN(c2cccc(C)c2)C(=O)CC1,0.94% (inactive)
11,O=C(CCCn1c(SCC(=O)c2ccccc2)nc2ccccc2c1=O)NCC1CCCO1 (configuration not stated),0.54% (inactive)
12,COc1ccc(C2CC(c3cccs3)=NN2C(=O)CSc2nncs2)cc1OC (configuration not stated),0.18% (inactive)
13,CCOc1ccc(N2C(=O)CC(N(CCc3ccc(OC)c(OC)c3)C(=S)Nc3ccccc3)C2=O)cc1 (configuration not stated),1.87% (inactive)
14,CN(C)c1nc(-c2cccnc2)nc(-c2ccc(Cl)cc2)c1C#N,0.37% (inactive)
15,O=S(=O)(NCCc1ccncc1)c1ccccc1,-2.17% (inactive)
16,O=C(COC(=O)c1ccccc1SCC(=O)NC1CCCCC1)NC1CCCCC1,0.41% (inactive)
17,O=[N+]([O-])c1cccc(Nc2c3ccccc3nc3ccccc23)c1,13.1% (active)
18,CCc1ccc(Nc2nnc(SCC(=O)c3ccc4c(c3)NC(=O)CO4)s2)cc1,1.5% (inactive)
19,O=C1COc2ccc(C(=O)COC(=O)C3CC(O)CN3S(=O)(=O)c3ccc(Cl)cc3)cc2N1 (configuration not stated),1.17% (inactive)
20,CCC(=O)Oc1cccc(C(=O)Nc2ccc(-c3nnc(-c4ccco4)o3)cc2)c1,1.45% (inactive)
21,CCOC(=O)N1CCN(c2c(NCCN3CCN(c4ccccc4F)CC3)c(=O)c2=O)CC1,1.24% (inactive)
22,O=C(CSc1nncn1-c1cccnc1)N1CCOCC1,44.7% (active)
23,Cc1cc(C)c(C#N)c(SCc2ccccc2C(=O)O)n1,0.52% (inactive)

row,Compound,activation
1,CCC(C)(C)NC(=O)C1c2ccccc2Oc2ccccc21,0.03% (inactive)
2,CCN(CC)CCCSc1nc2ccccc2s1,-1.06% (inactive)
3,O=C(O)CCn1cc(/C=C/C(=O)c2ccc(Cl)cc2)c(-c2cccc(Br)c2)n1,0.7% (inactive)
4,COCCNC(=O)c1ccc(-n2c(SCc3cccnc3)nc3ccccc3c2=O)cc1,1.25% (inactive)
5,O=C(Cn1nnc2ccccc2c1=O)NCc1ccc(Cl)cc1,-1.75% (inactive)
6,Cc1ccsc1/C=N/n1c(=S)[nH]nc(C)c1=O,3.22% (inactive)
7,CCC1=NN2C(=N)/C(=C/c3cc(C)n(-c4ccccc4)c3C)C(=O)N=C2S1,-0.01% (inactive)
8,CC(Oc1ccc(Br)cc1Br)C(=O)NC1CCCC1 (configuration not stated),14.4% (active)
9,COc1ccc(CCn2c(NN=C3CCCC3)nc3c2c(=O)[nH]c(=O)n3C)cc1,-1.13% (inactive)
10,CN(Cc1ccccc1)C(=O)COC(=O)c1ccccc1Nc1ccccc1,-0.61% (inactive)
11,CCOc1cnc(-c2c(-c3ccccc3Cl)noc2C)o1,0.62% (inactive)
12,O=C(CSc1ccccc1)Nc1cc(Cl)ccc1Oc1ccccc1,0.59% (inactive)
13,Cc1cc(NC(=O)c2cc(-c3cccs3)on2)nn1Cc1ccc(Cl)cc1,13.1% (active)
14,O=C(CN1CCN(S(=O)(=O)c2ccc(Cl)s2)CC1)NCc1ccc(Cl)cc1,0.73% (inactive)
15,NNC(=O)c1ccc(COCC(F)(F)C(F)F)cc1,-0.58% (inactive)
16,O=C(COC(=O)c1ccco1)NCc1ccc(Cl)cc1,0.62% (inactive)
17,NC(=O)COC(=O)c1sc2cc(F)ccc2c1Cl,0.19% (inactive)
18,COc1ccc(CN2CN(C3CCCC3)CSC2=S)cc1,-0.49% (inactive)
19,O=C(O)C1C2CC2CN1C(=O)c1ccc(Cl)cc1Cl (configuration not stated),0.08% (inactive)
20,COc1ccc(C2CC(c3cccs3)=NN2c2ccccc2)cc1 (configuration not stated),11.6% (active)
21,COc1ccccc1N1N=C(c2cccs2)CC1c1ccccc1 (configuration not stated),7.12% (inactive)
22,CN(C)S(=O)(=O)c1cc(NC(=O)CN2C(=O)NC3(CCCc4ccccc43)C2=O)ccc1Cl (configuration not stated),0.63% (inactive)
23,Cc1ccc(/C([O-])=C(/C(=S)NCc2ccco2)[n+]2ccccc2)cc1[N+](=O)[O-],0.47% (inactive)
